Results taken from PubChem BioAssay (NCATS).
Inconclusive results are not listed. A call without a number means that no potency is given here. The source made the active and inactive calls. Unless noted, calls follow the shape of the dose curve; as a rule, active = well fitted curve in the direction sought with a large enough effect; inconclusive = small, poorly fitted or top-dose-only effect, or another doubt; inactive = no such curve, though single readings can be large; an effect the other way counts as inactive or inconclusive.

Experiments:
[1] = target: Ferritin light chain (Equus caballus) (UniProt P02791); test: qHTS Validation Assay for Identification of Novel General Anesthetics (AID 2323); also: series mostly up to about 77 µM
Summary of the method: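 10 uM horse-spleen apoferritin + 1-AMA (50% saturated, PBS); cpd pin-transferred, 10 min RT. Ex 380/Em 535 nm endpoint. Activity normalized between free 1-AMA and 1-AMA/apoferritin; 4-parameter Hill fit of concentration-response.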

[2] = target: ATP-dependent DNA helicase Q1 (Homo sapiens) (UniProt P46063); test: qHTS Validation Assay for Inhibitors of RecQ-Like Dna Helicase 1 (RECQ1) (AID 2353)
Summary of the method: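 RECQ1T1 50 nM; forked duplex (20 bp + 30-nt ss tails) 200 nM, ATP 2 mM final; pH 8.0, 2 mM MgCl2, 2.5 ug/ml poly(dI-dC); 15 min compound preincubation; discontinuous kinetic read over 2 h at RT.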

[3] = target: RecQ-like DNA helicase BLM (Homo sapiens) (UniProt P54132); test: qHTS Validation Assay for Inhibitors of Bloom's syndrome helicase (BLM) (AID 2364); also: potency is read from the fitted curve at half-maximal effect
Summary of the method: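 BLM 50 nM in 25 mM Tris-HCl pH 8.0, 5 mM NaCl, 2 mM MgCl2, 1 mM DTT, 0.01% Tween-20, 2.5 ug/ml poly(dI-dC); 15 min cpd preinc, RT. Start: 200 nM forked DNA + 2 mM ATP (final). TAMRA read, 2 reads 2 h apart.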

[4] = High Content Imaging Cell-Based qHTS for Inhibitors of the mTORC1 Signaling Pathway in MEF (Tsc2-/-, p53-/-) Cells (AID 2666);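 also: percent of cells scored positive for phospho-rpS6 Ser235/236 immunostaining by imaging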; also: potency is read from the fitted curve at half-maximal effect
Summary of the method: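 Inhibition of rpS6 phosphorylation is measured by immunofluorescence imaging in empty-vector Tsc2-/-, p53-/- mouse embryonic fibroblasts after 24 hrs compound exposure at 37 degree Celsius. Results are reported as % positive cells per well.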

[5] = High Content Imaging Cell-Based qHTS for Inhibitors of the mTORC1 Signaling Pathway in MEF Cells (AID 2667); also: potency is read from the fitted curve at half-maximal effect
Summary of the method: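 Fixed-cell imaging of phospho-S6 (Ser235/236, Alexa-488) after 24 hrs of compound treatment at 37 degree Celsius. Signal was normalized to Hoechst, and thresholds from the highest and lowest wells split cells into % active versus % non-active.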

[6] = Cytometry Cell-Based qHTS for Inhibitors of the mTORC1 Signaling Pathway in MEF cells (AID 2668); also: potency is read from the fitted curve at half-maximal effect
Summary of the method: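 Read-out: phospho-rpS6 Ser235/236 immunofluorescence normalized to propidium iodide intensity, scored as % active cells against a rapamycin (7.5 nM) threshold. Cells: Tsc2-/-, p53-/- MEFs stably expressing WT Tsc2, compound-treated 24 hrs at 37 degree Celsius.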

[7] = Validation screen for small molecules that induce DNA re-replication in MCF 10A normal breast cells (AID 463097); also: nearly all actives have a fitted effect of over 60% in size; also: potency is read from the fitted curve at half-maximal effect
Summary of the method: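 250 MCF 10A cells/well; compound pin-transferred; 48 hr, 37 C, 5% CO2; Hoechst 40 min; imaged 405/500-530 nm. Hits = more high-intensity nuclei.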

[8] = target: Ubiquitin carboxyl-terminal hydrolase 2 (Homo sapiens) (UniProt O75604); test: qHTS Validation Assay for Inhibitors of Ubiquitin-specific Protease USP2a Using CHOP2 as the Reporter (AID 463106)
Summary of the method: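 Inhibition is expressed relative to NEM as the full-inhibition control, with concentration-response curves classed by fit quality, magnitude and activity. Enzyme (USP2 core, 10nM) meets 25nM Ub-CHOP2 after compound preincubation; readings are taken at 60min.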

[9] = target: DNA polymerase III PolC-type (Bacillus subtilis (strain 168)) (UniProt P13267); test: qHTS Validation Assay for the Inhibitors of DNA Replication in Gram-Positive Bacteria (AID 485295);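 also: reconstituted holoenzyme with PolC plus beta clamp SSB and primase; PicoGreen fluorescence of double-stranded DNA made on primed circular M13 template; series mostly up to about 57 µM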
Summary of the method: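 PicoGreen fluorescence (ex 480–485/em 535–540 nm) reports dsDNA synthesized on ssM13Gori template with dNTPs/NTPs. Enzyme: holoenzyme rebuilt from purified PolC, beta subunit, SSB and primase. Compound preincubated before substrate addition; RT throughout.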

[10] = target: Tumor susceptibility gene 101 protein (Homo sapiens) (UniProt Q99816); test: qHTS Validation Assay for Iinhibitors of HIV-1 Budding by Blocking the Interaction of PTAP/TSG101 (AID 485342; calls by dose curve)
Summary of the method: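 FP read-out: FITC-PTAP peptide, 50 nM final, binding Tsg101 binding domain, 10 uM final; 20 min r.t.; 10 mM HEPES pH 7.5, 0.15 M NaCl, 0.01% Tween 20, 3 mM EDTA, 0.1 mM TCEP.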

[11] = qHTS Validation Assay to Find Inhibitors of Chronic Active B-Cell Receptor Signaling (AID 485345; active = well fitted curve in the direction sought with a large enough effect in the main read-out, with a control signal flat, not every such curve was filed as active)
Summary of the method: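 TMD8 ABC-DLBCL cells with dox-inducible green luciferase–IκBα fusion and red native luciferase; compounds 46 uM–3 nM, 4 h at 37C with doxycycline in 0.5% FBS IMDM. Green/red ratio normalized to basal and 10 uM MG-132.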

[12] = target: Beta-2 adrenergic receptor (Homo sapiens) (UniProt P07550); test: qHTS validation assay of beta-arrestin-biased ligands of beta2-adrenergic receptor (AID 485366)
Summary of the method: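 Screening used a titration range of up to 46 microM in a beta-arrestin recruitment Tango luciferase assay. Cells in 1% FBS medium were treated 18 hr at 37 degrees C, and luminescence was normalized to %Activity.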

[13] = target: ATP-dependent 6-phosphofructokinase (Trypanosoma brucei brucei) (UniProt O15648); test: qHTS Validation Assay to Find Inhibitors of T. brucei phosphofructokinase (AID 485368)
Summary of the method: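 PFK-generated ADP was measured after 45 min at room temperature using ADP-Glo. The reaction contained 0.5 mM F6P and 0.1 mM ATP.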

[14] = Quantitative high throughput screen for delayed death inhibitors of the malarial parasite plastid, 96 hour incubation (AID 488745); also: series mostly up to about 29 µM; nearly all actives have a fitted effect of over 70% in size
Summary of the method: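 Decreased firefly luciferase luminescence indicates inhibited growth of reporter-integrated P. falciparum after two generations (96 h, 37 C, 5% CO2). Infected erythrocytes at 0.1% parasitemia, 2% hematocrit, in Albumax-supplemented RPMI 1640.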

[15] = Quantitative high throughput screen for delayed death inhibitors of the malarial parasite plastid, 48 hour incubation (AID 488752); also: nearly all actives have a fitted effect of over 65% in size; also: potency is read from the fitted curve at half-maximal effect
Summary of the method: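 One-generation (48 h) growth assay: a decrease in luciferase signal from an integrated reporter in P. falciparum-infected red cells (0.1% parasitemia, 2% hematocrit) after compound exposure at 37 C indicates parasite inhibition.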

[16] = target: Thioredoxin reductase 1, cytoplasmic (Rattus norvegicus) (UniProt O89049); test: qHTS Assay for Substrates of Mammalian Selenoprotein Thioredoxin Reductase 1 (TrxR1) (AID 488772);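 also: series mostly up to about 57 µM; a drop in NADPH fluorescence below the no-compound background marks a TrxR1 substrate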
Summary of the method: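 In this dual-purpose format, potential substrates are identified from the first fluorescence read after selenite addition, not from the 8-minute delta. Rat enzyme is preincubated with NADPH and then with compound at ~22 deg C.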

[17] = target: Flap endonuclease 1 (Homo sapiens) (UniProt P39748); test: qHTS Validation Assay for the Inhibitors of Human Flap endonuclease 1 (FEN1) (AID 488816)
Summary of the method: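 Steps: add FEN1 (10 nM reagent) or buffer only; pin compounds; hold 15 min at room temperature; start with substrate, 50 nM final; read at 0 and 15 min; correct, normalize and fit a four-parameter Hill curve.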

[18] = Cytometric Cell-Based qHTS for Inhibitors of the mTORC1 Signaling Pathway in MEF (Tsc2-/-, p53-/-) Cells (AID 2660);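 also: Tsc2 and p53 null MEFs carrying empty vector with compound for 24 h; percent of cells above a phospho-rpS6 to PI ratio cutoff in each well; series mostly up to about 38 µM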
Summary of the method: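 Percent of cells positive for normalized phospho-S6 staining is reported, with the cutoff set from rapamycin (7.5 nM) versus DMSO wells. Tsc2-/-, p53-/- MEFs received compound for 24 hrs.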

[19] = target: Thioredoxin reductase 1, cytoplasmic (Rattus norvegicus) (UniProt O89049); test: qHTS Assay for Inhibitors of Mammalian Selenoprotein Thioredoxin Reductase 1 (TrxR1) (AID 488773); conditions: Potency: inhibition;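 also: drop in NADPH fluorescence over an 8 min run after selenite addition; series mostly up to about 57 µM; nearly all actives have a fitted effect of over 40% in size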
Summary of the method: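 Inhibition is scored from the loss of NADPH fluorescence between first and last reads of an 8-min kinetic run. Selenite (400 uM) was the substrate, added after 15 min compound preincubation at room temperature.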

[20] = qHTS Assay for Identification of Small Molecule Inducers of Hypoxia Response (AID 2120; active = well fitted curve in the direction sought with a large enough effect in the signal ratio, with a control signal flat, not every such curve was filed as active; the % refers to the signal ratio)
Summary of the method: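 Reporter induction read as the CCF4 blue/green (460nm/530nm) emission ratio after 2.5 h dye loading at room temperature. ME-180 HRE-beta-lactamase cells received titrated compounds for 17 h at 37 degrees Celsius; AC50 values derived.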

Chain of Beta-2 adrenergic receptor (Homo sapiens) (P07550 whole entry, looked up): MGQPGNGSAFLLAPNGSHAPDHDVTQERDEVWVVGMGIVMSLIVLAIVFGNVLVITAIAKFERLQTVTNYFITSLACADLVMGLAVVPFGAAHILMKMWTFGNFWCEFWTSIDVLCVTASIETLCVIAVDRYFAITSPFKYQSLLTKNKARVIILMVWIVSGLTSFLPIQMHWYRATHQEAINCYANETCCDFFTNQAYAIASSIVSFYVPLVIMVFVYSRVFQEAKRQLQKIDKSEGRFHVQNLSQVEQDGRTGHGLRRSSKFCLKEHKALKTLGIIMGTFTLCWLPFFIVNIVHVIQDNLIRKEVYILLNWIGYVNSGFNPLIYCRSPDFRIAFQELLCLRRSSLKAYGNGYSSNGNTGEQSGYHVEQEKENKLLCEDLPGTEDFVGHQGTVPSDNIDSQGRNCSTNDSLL
Chain of Ubiquitin carboxyl-terminal hydrolase 2 (Homo sapiens) (O75604 whole entry, looked up): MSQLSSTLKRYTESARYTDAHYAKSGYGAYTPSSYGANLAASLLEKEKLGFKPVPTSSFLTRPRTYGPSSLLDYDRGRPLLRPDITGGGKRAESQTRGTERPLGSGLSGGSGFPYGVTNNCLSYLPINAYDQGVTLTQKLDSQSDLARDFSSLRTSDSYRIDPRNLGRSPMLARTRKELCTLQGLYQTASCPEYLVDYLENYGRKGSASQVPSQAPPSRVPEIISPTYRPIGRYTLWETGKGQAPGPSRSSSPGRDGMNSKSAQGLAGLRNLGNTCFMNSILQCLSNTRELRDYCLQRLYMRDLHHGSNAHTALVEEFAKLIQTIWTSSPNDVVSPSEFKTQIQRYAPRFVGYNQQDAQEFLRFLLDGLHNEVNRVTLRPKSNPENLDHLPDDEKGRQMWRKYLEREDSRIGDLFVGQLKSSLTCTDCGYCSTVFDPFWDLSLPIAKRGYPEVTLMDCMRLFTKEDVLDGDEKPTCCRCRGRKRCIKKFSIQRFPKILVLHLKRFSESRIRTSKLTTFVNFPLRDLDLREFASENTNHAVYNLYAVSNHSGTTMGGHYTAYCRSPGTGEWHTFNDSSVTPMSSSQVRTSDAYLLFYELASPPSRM
Chain of Thioredoxin reductase 1, cytoplasmic (Rattus norvegicus) (O89049 whole entry, looked up): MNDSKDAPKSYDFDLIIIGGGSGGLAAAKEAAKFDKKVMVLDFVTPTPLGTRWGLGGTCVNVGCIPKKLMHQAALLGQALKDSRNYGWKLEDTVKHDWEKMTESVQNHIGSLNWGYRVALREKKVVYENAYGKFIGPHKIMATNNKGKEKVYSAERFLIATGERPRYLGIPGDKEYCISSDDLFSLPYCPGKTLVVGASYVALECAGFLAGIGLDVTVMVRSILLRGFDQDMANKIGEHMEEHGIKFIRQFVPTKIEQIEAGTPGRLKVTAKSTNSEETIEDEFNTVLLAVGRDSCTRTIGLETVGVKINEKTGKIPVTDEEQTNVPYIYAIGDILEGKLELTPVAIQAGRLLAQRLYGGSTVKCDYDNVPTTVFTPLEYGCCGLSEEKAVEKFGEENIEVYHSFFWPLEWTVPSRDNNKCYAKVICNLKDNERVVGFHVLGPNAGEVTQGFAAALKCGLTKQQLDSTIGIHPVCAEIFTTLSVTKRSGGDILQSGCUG
Chain of Ferritin light chain (Equus caballus) (P02791 2-175 limits assumed): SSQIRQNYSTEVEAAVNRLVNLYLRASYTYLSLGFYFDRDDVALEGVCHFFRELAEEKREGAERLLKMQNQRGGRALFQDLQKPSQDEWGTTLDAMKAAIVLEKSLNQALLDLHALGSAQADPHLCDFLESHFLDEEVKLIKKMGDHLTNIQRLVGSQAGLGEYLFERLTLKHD
Chain of ATP-dependent DNA helicase Q1 (Homo sapiens) (P46063 whole entry, looked up): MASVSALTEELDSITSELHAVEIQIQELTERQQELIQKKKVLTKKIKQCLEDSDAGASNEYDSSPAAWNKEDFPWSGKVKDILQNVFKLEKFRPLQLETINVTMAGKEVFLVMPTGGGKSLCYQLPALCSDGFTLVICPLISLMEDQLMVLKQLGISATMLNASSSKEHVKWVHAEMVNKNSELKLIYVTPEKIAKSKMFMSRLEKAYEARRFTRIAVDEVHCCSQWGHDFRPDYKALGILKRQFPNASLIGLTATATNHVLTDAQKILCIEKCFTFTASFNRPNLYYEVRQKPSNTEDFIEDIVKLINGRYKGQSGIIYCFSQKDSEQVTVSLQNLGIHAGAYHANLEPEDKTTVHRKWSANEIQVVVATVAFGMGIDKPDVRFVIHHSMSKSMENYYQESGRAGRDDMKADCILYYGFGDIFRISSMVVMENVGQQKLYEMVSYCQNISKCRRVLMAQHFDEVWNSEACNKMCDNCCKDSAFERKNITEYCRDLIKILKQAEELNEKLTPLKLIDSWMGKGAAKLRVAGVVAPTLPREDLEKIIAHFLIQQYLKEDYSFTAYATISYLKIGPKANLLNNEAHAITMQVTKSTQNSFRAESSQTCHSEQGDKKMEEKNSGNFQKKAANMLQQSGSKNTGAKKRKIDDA
Chain of Flap endonuclease 1 (Homo sapiens) (P39748 whole entry, looked up): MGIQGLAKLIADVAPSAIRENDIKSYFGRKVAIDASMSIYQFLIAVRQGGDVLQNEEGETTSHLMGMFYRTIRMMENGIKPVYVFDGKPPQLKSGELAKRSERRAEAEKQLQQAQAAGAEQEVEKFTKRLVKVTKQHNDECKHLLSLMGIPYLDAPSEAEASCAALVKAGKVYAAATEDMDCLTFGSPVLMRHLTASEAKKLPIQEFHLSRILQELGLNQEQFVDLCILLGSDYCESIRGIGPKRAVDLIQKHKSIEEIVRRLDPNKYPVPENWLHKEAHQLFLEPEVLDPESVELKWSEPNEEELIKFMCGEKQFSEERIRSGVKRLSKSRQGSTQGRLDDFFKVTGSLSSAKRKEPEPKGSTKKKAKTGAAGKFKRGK
Chain of RecQ-like DNA helicase BLM (Homo sapiens) (P54132 whole entry, looked up): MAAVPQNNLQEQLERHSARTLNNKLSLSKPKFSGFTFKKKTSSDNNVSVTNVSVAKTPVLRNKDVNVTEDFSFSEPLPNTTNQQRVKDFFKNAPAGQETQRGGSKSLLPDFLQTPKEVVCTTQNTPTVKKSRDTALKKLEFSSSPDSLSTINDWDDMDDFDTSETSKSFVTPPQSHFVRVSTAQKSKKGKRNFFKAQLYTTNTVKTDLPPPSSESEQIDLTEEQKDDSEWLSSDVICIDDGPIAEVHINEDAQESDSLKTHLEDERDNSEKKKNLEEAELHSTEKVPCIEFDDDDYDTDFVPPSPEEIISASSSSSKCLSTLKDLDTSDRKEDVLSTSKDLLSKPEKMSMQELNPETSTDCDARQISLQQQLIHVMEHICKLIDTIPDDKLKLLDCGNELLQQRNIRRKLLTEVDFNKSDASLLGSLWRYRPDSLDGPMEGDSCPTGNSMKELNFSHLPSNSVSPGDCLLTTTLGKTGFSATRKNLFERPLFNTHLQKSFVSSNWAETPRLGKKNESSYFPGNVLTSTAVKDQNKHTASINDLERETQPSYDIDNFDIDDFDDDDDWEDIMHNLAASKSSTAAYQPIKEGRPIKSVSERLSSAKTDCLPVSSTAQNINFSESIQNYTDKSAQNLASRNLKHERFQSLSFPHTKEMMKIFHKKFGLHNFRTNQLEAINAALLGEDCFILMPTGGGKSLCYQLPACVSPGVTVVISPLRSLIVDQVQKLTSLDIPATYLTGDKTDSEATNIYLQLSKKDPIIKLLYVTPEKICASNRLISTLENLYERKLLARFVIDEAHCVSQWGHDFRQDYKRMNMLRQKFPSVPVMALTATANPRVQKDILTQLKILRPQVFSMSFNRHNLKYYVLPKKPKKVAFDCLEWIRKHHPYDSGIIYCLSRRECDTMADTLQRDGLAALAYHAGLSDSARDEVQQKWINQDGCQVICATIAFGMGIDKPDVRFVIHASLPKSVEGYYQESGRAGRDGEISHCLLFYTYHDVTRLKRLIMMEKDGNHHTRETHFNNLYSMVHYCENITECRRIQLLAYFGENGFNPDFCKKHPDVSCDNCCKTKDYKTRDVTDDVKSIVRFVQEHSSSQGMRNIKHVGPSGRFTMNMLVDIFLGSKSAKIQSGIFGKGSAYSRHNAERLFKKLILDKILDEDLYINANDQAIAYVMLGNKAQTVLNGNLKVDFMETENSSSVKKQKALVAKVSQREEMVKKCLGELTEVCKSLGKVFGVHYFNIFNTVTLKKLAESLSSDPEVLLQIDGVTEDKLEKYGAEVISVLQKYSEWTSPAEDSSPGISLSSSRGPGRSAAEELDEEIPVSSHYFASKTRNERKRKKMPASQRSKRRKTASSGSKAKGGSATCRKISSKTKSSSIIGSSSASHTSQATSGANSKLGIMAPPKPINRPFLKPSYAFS
Chain of Tumor susceptibility gene 101 protein (Homo sapiens) (Q99816 whole entry, looked up, the tested form may be a part): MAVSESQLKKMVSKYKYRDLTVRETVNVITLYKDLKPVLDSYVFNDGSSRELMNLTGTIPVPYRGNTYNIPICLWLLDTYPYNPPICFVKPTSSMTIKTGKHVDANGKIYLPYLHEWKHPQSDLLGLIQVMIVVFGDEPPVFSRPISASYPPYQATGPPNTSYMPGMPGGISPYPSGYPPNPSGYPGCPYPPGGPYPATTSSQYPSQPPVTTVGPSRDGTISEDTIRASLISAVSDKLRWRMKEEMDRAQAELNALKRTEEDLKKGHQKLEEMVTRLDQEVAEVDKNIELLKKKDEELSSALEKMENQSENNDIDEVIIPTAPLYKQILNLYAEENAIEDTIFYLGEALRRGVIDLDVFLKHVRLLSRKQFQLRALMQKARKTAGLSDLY
Chain of ATP-dependent 6-phosphofructokinase (Trypanosoma brucei brucei) (O15648 whole entry, looked up): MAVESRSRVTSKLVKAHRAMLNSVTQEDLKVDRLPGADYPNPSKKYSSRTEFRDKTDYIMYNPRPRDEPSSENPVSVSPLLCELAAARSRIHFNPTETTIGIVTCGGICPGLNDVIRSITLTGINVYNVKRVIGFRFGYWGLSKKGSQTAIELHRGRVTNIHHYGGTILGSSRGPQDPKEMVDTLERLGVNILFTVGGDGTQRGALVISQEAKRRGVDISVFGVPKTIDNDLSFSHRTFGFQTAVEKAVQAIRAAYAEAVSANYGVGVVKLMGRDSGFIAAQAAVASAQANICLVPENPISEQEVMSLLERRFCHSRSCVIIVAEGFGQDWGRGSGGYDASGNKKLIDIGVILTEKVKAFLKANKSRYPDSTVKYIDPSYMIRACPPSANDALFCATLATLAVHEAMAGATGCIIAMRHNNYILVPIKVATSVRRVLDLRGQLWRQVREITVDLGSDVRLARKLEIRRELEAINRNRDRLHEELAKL

Row | Compound | Potency [1] | Potency [2] | Potency [3] | Potency [4] | Potency [5] | Potency [6] | Potency [7] | Potency [8] | Potency [9] | outcome [10] | Potency [11] | outcome [12] | Potency [13] | Potency [14] | Potency [15] | outcome [16] | Potency [17] | outcome [18] | Potency [19] | outcome [20]
1 | NC(=O)OCC(COC(N)=O)c1ccccc1 | inactive | inactive | inactive | inactive | inactive | inactive | inactive | inactive | inactive | inactive | inactive | inactive | inactive | inactive | inactive | inactive | inactive | – | – | –
2 | CC[N+](CC)(CC)CCOc1cccc(OCC[N+](CC)(CC)CC)c1OCC[N+](CC)(CC)CC | inactive | inactive | inactive | – | inactive | inactive | inactive | inactive | inactive | inactive | inactive | – | – | – | inactive | inactive | inactive | – | – | –
3 | COc1cc2nc(N3CCN(C(=O)c4ccco4)CC3)nc(N)c2cc1OC | inactive | inactive | inactive | inactive | – | – | 15.8 µM (active) | – | inactive | inactive | inactive | – | inactive | – | – | inactive | – | – | – | –
4 | O=C(c1ccc(F)cc1)C1CCN(CCn2c(=O)[nH]c3ccccc3c2=O)CC1 | inactive | inactive | inactive | – | inactive | inactive | inactive | inactive | inactive | inactive | inactive | inactive | – | – | – | inactive | inactive | inactive | – | –
5 | CCC1(C)CC(=O)NC1=O (stereo not given) | inactive | inactive | inactive | – | inactive | inactive | inactive | inactive | inactive | inactive | inactive | – | inactive | – | inactive | inactive | inactive | – | inactive | –
6 | N[C@@H](Cc1c[nH]c2ccc(O)cc12)C(=O)O | inactive | inactive | – | inactive | – | – | inactive | inactive | – | inactive | – | inactive | – | – | inactive | inactive | inactive | inactive | – | inactive
7 | CCOC(=O)Nc1ccc(NCc2ccc(F)cc2)nc1N | inactive | inactive | 28.2 µM (active) | inactive | inactive | inactive | – | inactive | – | – | – | inactive | – | – | – | inactive | – | inactive | – | –
8 | Fc1ccc([C@@H]2CCNC[C@H]2COc2ccc3c(c2)OCO3)cc1 | inactive | inactive | inactive | 2.93 µM (active) | – | – | inactive | inactive | – | inactive | – | – | – | – | – | inactive | inactive | – | – | –
9 | COc1cc2c(c(OC)c1OC)-c1ccc(OC)c(=O)cc1[C@@H](NC(C)=O)CC2 | – | inactive | inactive | inactive | inactive | inactive | – | inactive | inactive | inactive | – | – | – | – | inactive | inactive | – | – | – | inactive
10 | Cc1ccc(-c2cc(C(F)(F)F)nn2-c2ccc(S(N)(=O)=O)cc2)cc1 | – | – | – | – | – | – | – | – | – | – | – | – | – | – | – | – | – | – | – | inactive
11 | Cn1cnc2c1c(=O)[nH]c(=O)n2C | inactive | inactive | inactive | – | inactive | inactive | inactive | inactive | – | inactive | – | inactive | – | – | inactive | inactive | inactive | – | – | –
12 | O=C(CCCN1CCC(O)(c2ccc(Cl)cc2)CC1)c1ccc(F)cc1 | inactive | inactive | inactive | – | 23.3 µM (active) | – | inactive | inactive | inactive | inactive | inactive | – | – | – | 10.4 µM (active) | inactive | – | inactive | – | –
13 | CN1CCC(=C2c3ccccc3C=Cc3ccccc32)CC1 | inactive | inactive | inactive | inactive | inactive | – | inactive | inactive | inactive | inactive | inactive | – | inactive | – | – | inactive | – | inactive | inactive | –
14 | CC(C(=O)O)c1cccc(C(=O)c2ccccc2)c1 (stereo not given) | inactive | inactive | inactive | inactive | inactive | inactive | inactive | inactive | inactive | inactive | inactive | inactive | – | – | inactive | inactive | – | – | – | –
15 | CN1CCC(=C2c3ccccc3CC(=O)c3sccc32)CC1 | inactive | inactive | inactive | – | inactive | inactive | inactive | inactive | inactive | inactive | inactive | inactive | – | inactive | inactive | inactive | inactive | inactive | inactive | –
16 | O=C1N(c2ccccc2)c2ccccc2C1(Cc1ccncc1)Cc1ccncc1 | inactive | inactive | inactive | – | inactive | inactive | inactive | inactive | – | inactive | – | – | – | – | – | inactive | inactive | – | inactive | –
17 | COc1cc2nc(N3CCN(C(=O)C4COc5ccccc5O4)CC3)nc(N)c2cc1OC (stereo not given) | inactive | inactive | inactive | inactive | – | 11.7 µM (active) | – | inactive | inactive | inactive | – | inactive | inactive | – | 4.15 µM (active) | inactive | – | – | – | –
18 | CN(C)CCC=C1c2ccccc2C=Cc2ccccc21 | inactive | inactive | inactive | inactive | – | – | inactive | inactive | inactive | inactive | – | inactive | inactive | – | – | inactive | inactive | inactive | inactive | –
19 | CC(COc1ccccc1)N(CCCl)Cc1ccccc1 (stereo not given) | inactive | inactive | inactive | – | inactive | inactive | inactive | inactive | – | inactive | inactive | inactive | – | – | inactive | inactive | – | – | – | –
